Reference: PubChem BioAssay (NCI)
This is part of a sample that, as a whole, favours compounds with a hit. Of some 83,000 tested, about 20% had one in any assay.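 Results are percent growth after 48 hours of single-concentration exposure. 100 means growth as in untreated cells, lower positive values show inhibition; negative values down to -100 show cell death.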 Active and inactive are the calls of the source. How the source made its calls: active means growth percent below 10; inactive means the rest.

Test system: MDA-MB-468 breast
Assay: NCI-60 one-dose screen, 48 h (100 = growth as untreated, 0 = no growth, -100 = all killed)
Settings: 10 µM unless noted

SMILES | growth
O=C(NNc1nc2cc(F)ccc2n2cncc12)c1cnccn1 | 31.7% (inactive)
C#Cc1cccc(NC(=O)c2ccccc2NC(=O)CCl)c1 | 76.1% [8.25 µM] (inactive)
CN(C(=S)S(=O)(=O)C12CC3CC(CC(C3)C1)C2)c1ccccc1 | 61.7% (inactive)
COc1cc(/C=C/c2cc(/C=C/c3ccc(O)c(OC)c3)n(C(N)=O)n2)ccc1O | -14.3% (active)
CCn1c(Sc2nnc(NC(C)=O)s2)nc2c1c(=O)n(C)c(=O)n2C | 87.5% (inactive)
CN(C)CCC(=O)c1c[nH]c2ccccc12 | 106% (inactive)
C=C(C)[C@@H]1CC[C@]2(C(=O)N3CCN(C)CC3)CC[C@]3(C)[C@H](CC[C@@H]4[C@@]5(C)CC(CCCNC(C)=O)(CCCNC(C)=O)[C@H](OC(C)=O)C(C)(C)[C@@H]5CC[C@]43C)[C@@H]12 | 99.2% (inactive)
CN1C(=O)C(=Cc2cn(Cc3ccccc3)c3ccc(Br)cc23)C(=O)N(C)C1=O | -49.4% (active)
COc1ccc(/C=C/C(=O)c2ccc(Nc3ncnc4ccccc34)cc2)cc1OC | 60.7% (inactive)
CC1(O)OC(COc2ccc(Cl)cc2)COC1O (stereo unspecified) | 105% (inactive)
COc1ccc(-c2ccc(-c3ccc(-c4ccc(C(=N)N)cc4)s3)s2)cc1OC | -71.4% (active)
COc1ccc(-c2n/c(=C\c3c(O)[nH]c4ccccc34)cc3c2=Nc2ccccc2-3)cc1 | -48% (active)
COc1ccc(S(=O)(=O)Nc2ccc(OCc3nnc(-c4ccc(Cl)cc4)o3)c(F)c2)cc1 | 15.2% (inactive)
Clc1ccc(-c2noc(/C=C\c3ccccc3)n2)cc1 | 97.7% (inactive)
Nc1nc(N)c2c(n1)NC(c1ccccc1)C1CCc3ccccc3C1=N2 (stereo unspecified) | -12.7% (active)
FC(F)(F)c1ccc2c(Nc3cccc(C4CC(c5ccccc5)=NN4c4ccc(Cl)cc4)c3)ccnc2c1 (stereo unspecified) | 47.4% (inactive)
O=c1oc2ccc(Cl)cc2c(=O)n1-c1ccc(I)cc1F | 1.73% (active)
CCCNNC(=O)/C=C/c1ccc(CNCCc2c(C)[nH]c3ccccc23)cc1 | 32.8% [2.5 µM] (inactive)
CNCCNc1nc2ccccc2c2c(=O)c3cccc(C)c3sc12 | -14.9% (active)
O=C(Nc1ccc(Cl)cc1F)c1cc(I)ccc1O | 41.4% (inactive)
CCCn1cc2c(=O)nc3sc(Cc4ccccc4)c(C)n3c2n1 | 111% (inactive)
O=c1cc(-c2ccccc2)[nH]c2ncc(-c3ccc(F)cc3)n12 | 83% (inactive)
O=C(/C=C/CN1CCCCC1)Nc1cc2c(Nc3ccc(F)c(Cl)c3F)ncnc2cc1OCCOC(F)F | -48.7% (active)
NC(Cc1ccc(O)c([N+](=O)[O-])c1)C(=O)O (stereo unspecified) | 101% (inactive)
Cc1cccc(-c2nnc(SCC(=O)Nc3ncc(Cc4ccccc4)s3)n2N2C(=O)CSC2=S)c1 | 62.1% (inactive)
CC(C)CSc1nc(-c2ccc(F)cc2)c(C#N)c(N2CCCCC2)n1 | 101% (inactive)
